Most compounds without a hit are left out; they make up all but 19% or so of the library.
ELG1 repair inh – inhibitors of ELG1-dependent DNA repair in HEK293T cells. AID 504467. 2.3% of 330,000 active. HEK293T ELG1-luciferase reporter, luminescence, 16 h; DNA damage induced by 5-fluorouridine. Potency, µM (top dose mostly 46.1 µM), without a hit: at the top dose activity change, negative = inhibition, usual class: inhibitors; further: potency means the concentration at half of the fitted maximal effect; nearly all actives have a fitted effect of over 55% in size
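Reporter activity after DNA damage by 5-fluorouridine is monitored. Compound-treated cells incubate 16 hr at 37 °C, then ONE-Glo is added for 30 min before luminescence reading.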
HT1080 IDH1KD tx – HT-1080 IDH1 knockdown cell toxicity (counter line). HT-1080 IDH1 knockdown viability, ATP luminescence, 48 h. Potency, µM (series often up to 46.1 µM), inactives show at the top dose activity, negative = toxicity, actives largely listed as cytotoxic. 2% of 360,000 active. AID 686971;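 further: potency means the concentration at half of the fitted maximal effect; 0% = DMSO wells and -100% = cell-free medium wells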
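CellTiter-Glo luminescence after 48 h compound exposure at 37 degrees C of IDH1-knockdown HT-1080 cells in 5% FBS RPMI. %Activity scaled between DMSO wells and cell-free media wells, with curves fitted and assigned curve classes.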
HT1080-NT tox – kills 2HG-producing HT-1080-NT fibrosarcoma cells | AID 686970 | 1.6% of 360,000 active | Potency, µM (series often up to 46.1 µM), for inactives: top-dose activity, negative = less viability, hits mostly cytotoxic | HT-1080-NT fibrosarcoma viability, CellTiter-Glo ATP luminescence, 48 h;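 further: NT is the 2HG producing partner of a matched IDH1 knockdown line; potency means the concentration at half of the fitted maximal effect; 0% = DMSO-treated cells and -100% = media-only wells without cells; nearly all actives have a fitted effect of over 55% in size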
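HT-1080-NT; 750 cells/well; 5% FBS RPMI; 48 h compound, 37 degrees C; CellTiter-Glo luminescence; curve fitting and curve-class assignment.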
TDP1 cell noCPT – qHTS for Inhibitors of human tyrosyl-DNA phosphodiesterase 1 (TDP1): qHTS in cells in absence of CPT | DT40 Tdp1-/- hTDP1 cells, no CPT, ATP luminescence, 48 h | Potency, µM (titrated, usually from 46.2 µM), without a hit: top-dose activity change, negative = growth inhibition, hits mostly inhibitors | 15% of 420,000 active | AID 686978, 2013; further: potency means the concentration at half of the fitted maximal effect; nearly all actives have a fitted effect of over 55% in size
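Cells were dispensed at 400 per well, compounds added by pin tool, plates incubated ≥48 hr at 37 °C, then CellTiter-Glo added for 30 min at room temperature before luminescence reading. Line: DT40 Tdp1-/- complemented with hTDP1; camptothecin omitted.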
DT40 TDP1 CPT – growth inhibition of DT40 Tdp1-/-;hTDP1 cells with camptothecin (screen for TDP1 inhibitors). Potency, µM (doses to about 46.2 µM), for inactives: top-dose activity change, negative = growth inhibition, usual class: inhibitors. chicken DT40 Tdp1-/-;hTDP1 cells + 20 nM CPT, ATP luminescence, 48 h. AID 686979. 12% of 420,000 active; further: potency means the concentration at half of the fitted maximal effect; nearly all actives have a fitted effect of over 55% in size
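Cell growth measured by CellTiter-Glo luminescence after a minimum 48 h, 37 C compound exposure with 20 nM CPT in Tdp1-knockout DT40 cells stably expressing hTDP1, seeded 400/well; qHTS titration format.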
IL1B secr inh – blocks inflammasome-driven IL-1 beta release; activity change, % at 57.5 µM; THP-1 LPS/ATP IL-1B secretion, AlphaLISA, 16 h; hits give low values; 4.7% of 360,000 active; AID 743279; in the data active means activity change below about -50%; inconclusive means mostly about -30% to -49%
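THP-1 cells pretreated 1 hr with compounds (up to 57.5 uM final), then stimulated with LPS (250 ng/mL final) plus ATP (1.25 mM final); secreted IL-1B measured by AlphaLISA after 16 hr, decreased signal indicating inhibition.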
Starred values were filed as active, the others as inactive; ! = a repeat was not active; [ ] = dose if it differs, or a comment. Unless noted, the call rests on the fitted dose curve; in most records, active means well fitted curve in the direction sought with a large enough effect; inconclusive means small, poorly fitted or top-dose-only effect, or another doubt; inactive means no such curve, though single readings can be large; an effect the other way counts as inactive or inconclusive. Unless noted, on the % scale 0 is the no-effect control and ±100 the full control effect.

What do the screens show for `COc1cc(NC(=O)CSc2nc3c(C)ccc(C)c3cc2C)c(C(=O)O)cc1OC`?
ELG1 repair inh: 12.2%; HT1080 IDH1KD tx: -2.8%; HT1080-NT tox: 4.8%; TDP1 cell noCPT: 0.366µM*; DT40 TDP1 CPT: -6.9%; IL1B secr inh: 14.1

What do the screens show for `COc1cc(C(=O)Nc2cccc(OCc3cc(=O)n4c(C)csc4n3)c2)cc(OC)c1OC`?
TDP1 cell noCPT: 14.6µM*; DT40 TDP1 CPT: 20.6µM*

How did CCCC(=O)N=c1sc2c(OC)ccc(OC)c2n1C do in these assays?
ELG1 repair inh: -8.9%; HT1080 IDH1KD tx: 19.1%; HT1080-NT tox: 29.0%; TDP1 cell noCPT: -10.9%; DT40 TDP1 CPT: -25.2%; IL1B secr inh: 12.7

How did CCOC(=O)c1c(-c2ccccc2Cl)csc1NC(=O)c1cc(S(=O)(=O)N2CCOCC2)ccc1C do in these assays?
ELG1 repair inh: inconclusive; HT1080 IDH1KD tx: 0.8%; HT1080-NT tox: 2.2%; TDP1 cell noCPT: 7.31µM*; DT40 TDP1 CPT: 10.3µM*; IL1B secr inh: inactive

How did O=c1c2ccccc2n(Cc2ccccc2F)c(=O)n1-c1cccc(F)c1 do in these assays?
TDP1 cell noCPT: 14.6µM*; DT40 TDP1 CPT: inconclusive

What do the screens show for `CCc1ccc(NC(=O)Cn2c(-c3cncs3)nc3ccccc32)cc1`?
TDP1 cell noCPT: 14.6µM*; DT40 TDP1 CPT: inconclusive

How did Cc1ccc(-c2nc(CS(=O)CC(=O)NCc3ccco3)c(C)o2)cc1 (configuration not stated) do in these assays?
ELG1 repair inh: 2.2%; HT1080 IDH1KD tx: -9.8%; HT1080-NT tox: -11.5%; TDP1 cell noCPT: -25.0%; DT40 TDP1 CPT: 10.9%; IL1B secr inh: -14.1

Results for Cc1ccc(S(=O)(=O)N2CCN(C(=O)COC(=O)c3ccc(Cl)c(S(N)(=O)=O)c3)CC2)c(C)c1 ?
HT1080 IDH1KD tx: 6.9%; HT1080-NT tox: 7.4%; TDP1 cell noCPT: -11.0%; DT40 TDP1 CPT: 10.4%; IL1B secr inh: -9.7

What do the screens show for `CCCC1C(=O)Nc2ccccc2N1C(=O)c1ccc(C(C)(C)C)cc1` (configuration not stated)?
ELG1 repair inh: inconclusive; HT1080 IDH1KD tx: inconclusive; HT1080-NT tox: 9.2µM*; TDP1 cell noCPT: 20.6µM*; DT40 TDP1 CPT: inconclusive; IL1B secr inh: -82.1*

Results for COc1ccc(-n2c(COc3ccccc3)n[nH]c2=S)cc1 ?
ELG1 repair inh: -9.1%; HT1080 IDH1KD tx: 1.9%; HT1080-NT tox: 2.4%; TDP1 cell noCPT: -1.6%; DT40 TDP1 CPT: 0.7%; IL1B secr inh: 23.4

How did C[C@H](CO)N1C[C@H](C)[C@H](CN(C)Cc2ccccc2)Oc2ncc(Br)cc2C1=O do in these assays?
HT1080 IDH1KD tx: -1.8%; HT1080-NT tox: -2.5%; TDP1 cell noCPT: -22.6%; DT40 TDP1 CPT: -11.7%; IL1B secr inh: -25.3

What do the screens show for `CCN(CC)C(=O)c1ccc(Nc2nnc(-c3ccc(O)cc3)c3ccccc23)cc1`?
ELG1 repair inh: 16.4µM*; HT1080 IDH1KD tx: 1.7%; HT1080-NT tox: 11.8%; TDP1 cell noCPT: inconclusive; DT40 TDP1 CPT: inconclusive; IL1B secr inh: inconclusive

What do the screens show for `FC(F)Oc1ccc(-c2csc(NNC3=NCCCCC3)n2)cc1`?
ELG1 repair inh: 6.8%; HT1080 IDH1KD tx: inconclusive; HT1080-NT tox: inconclusive; TDP1 cell noCPT: 14.6µM*; DT40 TDP1 CPT: 4.61µM*; IL1B secr inh: -93.2*

How did COc1ccc(NC(=O)N2CCCC(c3ccccc3)C2)cc1 (configuration not stated) do in these assays?
ELG1 repair inh: 25.4%; HT1080 IDH1KD tx: 2.9%; HT1080-NT tox: 2.9%; TDP1 cell noCPT: -0.4%; DT40 TDP1 CPT: -1.2%; IL1B secr inh: inconclusive

How did O=c1c2cc(Br)ccc2nc(-c2ccccc2)n1O do in these assays?
ELG1 repair inh: -14.4%; HT1080 IDH1KD tx: -15.6%; HT1080-NT tox: -11.1%; TDP1 cell noCPT: inconclusive; DT40 TDP1 CPT: -28.8%; IL1B secr inh: 0.0

What do the screens show for `CCCN(CCC)C(=O)C1CCN(c2cc(C)nc3c(-c4ccc(OC)c(OC)c4)c(C)nn23)CC1`?
ELG1 repair inh: 6.51µM*; HT1080 IDH1KD tx: 1.0%; HT1080-NT tox: -2.9%; TDP1 cell noCPT: 16.4µM*; DT40 TDP1 CPT: 18.4µM*; IL1B secr inh: -14.9

What do the screens show for `Cc1ccc(S(=O)(=O)N2CCN(CC(=O)NC3CCCc4ccccc43)CC2)cc1C` (configuration not stated)?
ELG1 repair inh: inconclusive; HT1080 IDH1KD tx: -15.2%; HT1080-NT tox: -2.6%; TDP1 cell noCPT: 18.4µM*; DT40 TDP1 CPT: inconclusive; IL1B secr inh: -54.0*!

What do the screens show for `CC1=CC(=O)C=C(C)C1=NOS(=O)(=O)c1ccccc1`?
ELG1 repair inh: inconclusive; HT1080 IDH1KD tx: 20.6µM*; HT1080-NT tox: inconclusive; TDP1 cell noCPT: 2.06µM*; DT40 TDP1 CPT: 1.3µM*; IL1B secr inh: -117.8*

What do the screens show for `Nc1ccc(S(=O)(=O)NC2(C(F)(F)F)NC(=O)N(Cc3ccccc3)C2=O)cc1` (configuration not stated)?
ELG1 repair inh: 1.9%; HT1080 IDH1KD tx: 16.9%; HT1080-NT tox: 15.4%; TDP1 cell noCPT: 12.5%; DT40 TDP1 CPT: 9.0%; IL1B secr inh: 15.1

What do the screens show for `COC(=O)c1c(NC(=O)C2c3ccccc3Oc3ccccc32)sc(C)c1C`?
ELG1 repair inh: 14.0%; HT1080 IDH1KD tx: -7.2%[9.24 µM]; HT1080-NT tox: 0.7%; TDP1 cell noCPT: inconclusive; DT40 TDP1 CPT: 23.1µM*; IL1B secr inh: -1.3

Results for O=C(CCCCn1c(=O)c2ccccc2n(CC(=O)Nc2cccc(F)c2)c1=O)NCCc1ccccc1 ?
TDP1 cell noCPT: -20.2%; DT40 TDP1 CPT: -11.1%

What do the screens show for `CCO/C(C)=N/Oc1cncnc1`?
HT1080 IDH1KD tx: 14.9%; HT1080-NT tox: 19.6%; TDP1 cell noCPT: -0.6%; DT40 TDP1 CPT: -13.8%; IL1B secr inh: 0.0

Results for COC(=O)CNC(=O)c1sc2ncn(CC(=O)Nc3ccc(C)c(Cl)c3)c(=O)c2c1C ?
ELG1 repair inh: -7.6%; HT1080 IDH1KD tx: -6.0%; HT1080-NT tox: -11.1%; TDP1 cell noCPT: -23.3%; DT40 TDP1 CPT: inconclusive; IL1B secr inh: -81.3*

How did COc1cccc(CNC(=O)CCS(=O)(=O)c2ccccc2Cl)c1 do in these assays?
ELG1 repair inh: 16.0%; HT1080 IDH1KD tx: 3.8%; HT1080-NT tox: 5.1%; TDP1 cell noCPT: -13.6%; DT40 TDP1 CPT: 13.6%; IL1B secr inh: -9.6

How did c1cncc(Nc2c3ccccc3nc3ccccc23)c1 do in these assays?
ELG1 repair inh: -15.6%; HT1080 IDH1KD tx: inconclusive; HT1080-NT tox: inconclusive; TDP1 cell noCPT: 14.6µM*; DT40 TDP1 CPT: inconclusive; IL1B secr inh: -94.0*
